# This is a sample that favours compounds with a hit; in the whole collection about 1.2% have one here.
# PrP UTR inh: inhibition of PrP 5' UTR reporter expression; cell-based PrP 5' UTR mRNA reporter, plate reader; 340,000 compounds, 0.35% hits; inhibition, % (concentration not given with the values); in the data active = inhibition above about 52%; note: 0 = median of the neutral control wells
# Sa RN4220 lethal: kills Staphylococcus aureus RN4220; 330,000 compounds, 0.33% hits; S. aureus RN4220 growth, OD600, 16 h; inhibition, % (concentration not given with the values); AID 1259311; in the data active = inhibition above about 85%;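 note: plate controls were untreated cells for no effect and reference antibiotic for full effect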
# Sa ugtP lethal: kills S. aureus RN4220 lacking UgtP | S. aureus RN4220 ugtP deletion, OD600 growth, 16 h | growth inhibition, % (concentration not given with the values) | 330,000 compounds, 0.54% hits | AID 1259309; in the data active = growth inhibition above about 68%;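 note: plate controls were untreated wells for no effect and antibiotic for full effect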
# PfHsp40 rescue: rescue of PfHsp40-mediated yeast toxicity; growth rescue, % at 12.5 µM; S. cerevisiae expressing PfHsp40, growth rescue, ATP luminescence; AID 504582; 340,000 compounds, 0.68% hits; in the data active = growth rescue above about 28%, passing the limit was not always enough; inconclusive = no clear call, values can overlap the other calls;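 note: yeast W303a lacking pdr1 and pdr3 grown in galactose medium; growth measured after three days at 30 °C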
# TcdB GH inh: blocks C. difficile toxin B glycohydrolase activity; P18177; TcdB glycohydrolase enzymatic assay, plate reader; inhibition, % at 9.99 µM; 350,000 compounds, 0.24% hits; AID 652162; in the data active = inhibition above about 10%
# Active calls of the source: *; ? = inconclusive; nt = not tested or not shown; ! = a repeat was not active.
SMILES,PrP UTR inh,Sa RN4220 lethal,Sa ugtP lethal,PfHsp40 rescue,TcdB GH inh
Cc1cc(C)c(C)c(OCCCOc2cccc3cccnc23)c1,-27,-1,58,93*,nt
CCOc1ccc(NC(=S)NC(=O)c2cnn(CC)c2)c([N+](=O)[O-])c1,-16,4,85*,0,1
CC(C)(C)OC(=O)NC(Cc1ccccc1)C(=O)N1CCC(C(=O)O)CC1 (stereo not drawn),nt,4,-1,nt,nt
COc1ccc(-c2sc3cc(OC)c(OC)cc3c2C#CCCO)cc1,-16,-10,-12,0,0
CCn1nc(-c2cccs2)nc2c(=O)n(C)c(=O)nc1-2,-9,99*,100*,0,nt
O=C1/C(=C\c2cc(Br)cc(Br)c2O)SC(=S)N1Cc1ccccc1,-5,100*,100*,0,nt
O=c1[nH]c(-c2ccc(Cl)cc2)cs1,-18,5,1,0,1
O=C(NC1CC1)c1ccccc1,nt,nt,nt,nt,0
O=S(=O)(Nc1ccc(O)cc1)c1cccc2cccnc12,-5,3,12,-1,11*
Cn1cncc1C#Cc1ccc2cc(CCO)oc(=O)c2c1,-13,-10,0,67*,0
CCCS(=O)(=O)NC(=O)C1(C)CCN(C(=O)c2ccco2)C1 (stereo not drawn),nt,nt,nt,nt,11*
O=c1[nH]c(-c2ccccn2)nc2sc(-c3ccccc3)cc12,-60,100*,100*,177*,1
CC1(C)CC(=O)C2=C(C1)c1c(ccc3ccccc13)NC2c1ccc(C(=O)O)cc1 (stereo not drawn),-35,8,-1,2,1
C[C@@H]1CC[C@H]2[C@@H](C)C(=O)O[C@@H]3O[C@@]4(C)CC[C@@H]1[C@]32OO4,-18,4,0,104*,1
CC1(C)CC(=O)C=C(Nc2ccc(O)cc2)C1,nt,nt,nt,nt,25*
CCC(=O)NC(c1ccc(C)cc1)c1cc([N+](=O)[O-])c2cccnc2c1O (stereo not drawn),7,94*,95*,-1,nt
Cc1ccc(Nc2c(-c3ccccn3)nc3cccc(C)n23)cc1,26,101*,100*,0,2
Cc1cc(C)n(CC(=O)NC2C(=O)N3C(C(=O)O)=C(CSc4nnc(C)s4)CSC23)n1 (stereo not drawn),-25,100*,100*,-1,0
CNc1cc(CSC)nc(SCc2ccc(Cl)cc2Cl)n1,-8,-14,50,308*,1
O=C(OC1CCOC1=O)c1cc(-c2cccs2)nc2ccccc12 (stereo not drawn),-11,2,4,3,1
O=c1c2cc(Br)ccc2nc(-c2ccc(Cl)cc2)n1O,-12,99*,99*,-1,-1
CCC(C)C(CNC)NCC(Cc1cccc2ccccc12)NCCc1cccc(C(F)(F)F)c1 (stereo not drawn),nt,101*,100*,nt,nt
O=C(NN=Cc1ccco1)c1ccccc1OCc1ccc(Br)cc1,nt,1,-3,nt,nt
N#C[C@H]1[C@H](c2ccccc2-c2ccccc2F)[C@H](CO)N1C(=O)Cc1ccccc1,nt,nt,nt,nt,0
CC(=O)Nc1ccc(S(=O)(=O)Nc2nc3ccccc3nc2-n2ccc(=NC(=O)c3ccccc3)cc2)cc1,nt,6,6,nt,1
SMILES,PrP UTR inh,Sa RN4220 lethal,Sa ugtP lethal,PfHsp40 rescue,TcdB GH inh
O=C(CN1CC[n+]2c(-c3cccs3)csc21)c1ccc(-c2ccccc2)cc1,-3,73,38,401*,0
Nc1ccc2c(c1)C(=NO)c1ccccc1-2,-36,nt,nt,0,1
COc1ccc(CC(=O)NCC(=O)NN=Cc2ccco2)cc1,nt,0,-4,nt,nt
O=C(C[C@@H]1C=C[C@H](NC(=O)C2CCOCC2)[C@@H](CO)O1)NCc1ccccc1Cl,nt,nt,nt,nt,-8
Oc1ccc(Cl)cc1Cc1cc(Cl)ccc1O,-3,94*,86*,234*,3
COc1ccc(S(=O)(=O)Nc2cccc3c2O[C@H](CN(C)C(=O)Nc2ccc(C(F)(F)F)cc2)[C@H](C)CN([C@H](C)CO)C3=O)cc1,nt,nt,nt,nt,0
C[C@@H]1CN([C@@H](C)CO)S(=O)(=O)c2ccc(-c3cccc(C(=O)N(C)C)c3)cc2O[C@H]1CN(C)C,nt,nt,nt,nt,0
CN1CCN(C(=O)C[C@@H]2CC[C@@H]3[C@H](COC[C@@H](O)CN3C(=O)C3CCCC3)O2)CC1,nt,nt,nt,nt,-2
Cc1ccc(Cl)cc1NC1=C/C(=N\S(=O)(=O)c2cccs2)c2ccccc2C1=O,-24,90*!,46,-1,0
Cc1cccc(C=NNC(=O)CC(=O)NCCc2ccccc2)c1,nt,4,3,nt,nt
Cc1cccc(C)c1NS(=O)(=O)c1cc2c3c(c1)CC(=O)N3CCC2,1,6,-2,0,-1
O=C(CN1C(=O)CC(c2ccccc2)=Nc2ccccc21)NCc1ccccc1,-17,8,5,119*,nt
CC(C)Oc1ccc(Cc2cnc(N)nc2N)cc1,-20,17,91*,0,nt
CCOc1cnn(-c2cc(Oc3ccc(C)cc3)ncn2)c(=O)c1Cl,13,5,-1,1,nt
Cc1ccc(C)c(C(=O)O/N=C(\N)c2ccc(Br)cc2)c1,-46,-4,-3,502*,nt
O=C(Nc1cccc(C(F)(F)F)c1)c1cccnc1NCCc1ccccc1,-29,1,4,389*,nt
Cc1ccc(C=CC(=O)NCc2ccncc2)cc1,nt,5,9,nt,nt
COc1ccc(S(=O)(=O)N(C)C[C@H]2Oc3ccc(NC(=O)NC(C)C)cc3CC(=O)N([C@@H](C)CO)C[C@@H]2C)cc1,nt,nt,nt,nt,-12
CC(Oc1ccccc1F)C(=O)NNC(=O)CCS(=O)(=O)c1ccccc1Cl (stereo not drawn),-15,3,-6,-1,1
CC(C)c1ccc(NS(=O)(=O)c2cccc3cccnc23)cc1,-21,12,-12,-1,1
C[C@H]1CN([C@@H](C)CO)S(=O)(=O)c2ccc(-c3ccncc3)cc2O[C@@H]1CN(C)Cc1ccc(Oc2ccccc2)cc1,nt,nt,nt,nt,20*
Cc1ccc(-c2cc(C(F)F)nc(N3CCC(C)CC3)n2)cc1,-1,-5,91*,-2,nt
O=C(NNc1nc2cc3c(cc2s1)OCO3)c1cccc(F)c1,-22,6,-5,40*,1
Cc1cc(C)c2nc(NNC(=O)c3ccc(S(=O)(=O)N4CC(C)CC(C)C4)cc3)sc2c1 (stereo not drawn),4,16,-16,?,0
Oc1c(Br)cc(Br)cc1CNc1ccc(F)cc1,-17,21,-14,187*,0
SMILES,PrP UTR inh,Sa RN4220 lethal,Sa ugtP lethal,PfHsp40 rescue,TcdB GH inh
O=[N+]([O-])c1ccc(O)c2ncccc12,-21,99*,99*,?,0
CC1CC=CC2C1C(=O)N(Cc1ccccc1)C2c1ccc2ccccc2c1Br (stereo not drawn),nt,88*,97*,nt,nt
Cc1cccc(C2(c3cccc(C)c3)OC(=O)c3ccccc32)c1,-8,-11,82*,-2,nt
O=C(O)c1cccc2c1NC(C(=O)O)C1CC(Sc3ccccc3[N+](=O)[O-])C(Cl)C21 (stereo not drawn),-30,35,24,55*,nt
O=C(Nc1nc(-c2ccccc2)c(-c2ccccc2)o1)c1ccc(F)cc1,11,99*,96*,418*,nt
COCC(=O)N(C)C[C@@H]1[C@H](c2ccc(-c3cccnc3)cc2)[C@@H](CO)N1C(C)=O,nt,nt,nt,nt,0
O=S(=O)(N=C(c1ccccc1)N1CCCCC1)c1ccccc1,nt,12,-7,nt,nt
C/C=C/c1ccc([C@@H]2[C@@H](CO)N(C(=O)C3CC3)C23CN(C(=O)NC(C)C)C3)cc1,nt,nt,nt,nt,-1
Cc1ccc(S(=O)(=O)N(C)C[C@H]2Oc3ccc(NC(=O)NC(C)C)cc3C(=O)N([C@H](C)CO)C[C@H]2C)cc1,nt,nt,nt,nt,0
